{
  "source": "paper PMC10726135",
  "about": "“HNF4α isoforms regulate the circadian balance between carbohydrate and lipid metabolism in the liver”",
  "note": "In all, about 18,000 sequences were measured (“log2 normalized intensity”: median about 0.39, highest 2% from about 6.6 on). Many of the other results were omitted from the sample, so the highest values are more common in it than they were.",
  "data": [
    {"molecular_target": "T1, HNF4alpha2 (COS-7 nuclear extract) (Homo sapiens, UniProt P41235 1-474)", "T1 sequence": "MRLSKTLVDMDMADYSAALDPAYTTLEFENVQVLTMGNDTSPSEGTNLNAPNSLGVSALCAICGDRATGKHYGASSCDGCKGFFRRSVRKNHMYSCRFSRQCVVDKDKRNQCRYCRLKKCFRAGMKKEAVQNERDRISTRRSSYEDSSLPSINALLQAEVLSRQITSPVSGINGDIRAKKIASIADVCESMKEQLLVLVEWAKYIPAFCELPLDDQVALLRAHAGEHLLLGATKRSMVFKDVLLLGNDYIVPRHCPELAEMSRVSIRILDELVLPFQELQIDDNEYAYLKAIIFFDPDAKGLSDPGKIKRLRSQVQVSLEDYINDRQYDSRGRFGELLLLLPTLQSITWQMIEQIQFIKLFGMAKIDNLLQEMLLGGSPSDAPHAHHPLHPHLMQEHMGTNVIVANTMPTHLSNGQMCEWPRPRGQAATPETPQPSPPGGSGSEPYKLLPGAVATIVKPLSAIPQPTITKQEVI", "assay": "protein-binding microarray; COS-7 nuclear extract on double-stranded Agilent 4x180k PBM; binding buffer, salt, pH and temperature not given in the material; high values mean tight binding", "conditions": "chain copies: 2; label: 3' end of strand 1 on the slide; dsDNA, one strand shown", "how_it_was_run": "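Using CaPO4, COS-7 cells were transiently transfected with a human HNF4α isoform expression vector, and their nuclear extracts were applied to a custom Agilent SurePrint G3 4x180k double-stranded oligonucleotide array (~60 nt; ~44,000 test sequences in quadruplicate). Bound HNF4α was imaged at 2-µm resolution with an Agilent G2565CA scanner. Agilent software supplied the background-corrected, normalized gProcessedSignal that serves as the binding signal.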", "units": {"binding signal": "log2 normalized intensity"}, "values": [
      {"sequence": "CAGTAACTGTCATGGATGACCTCTTTTAGTGCCTAGGGAGATTAGAGTATCGGTCGA", "binding signal": 3.08},
      {"sequence": "ACGTCAGAACTGTCCTTTAACCTCCCTGCAGCCTAGGGAGATTAGAGTATCGGTCGA", "binding signal": 1.99},
      {"sequence": "CACTGTTGCCCCTTCCAAAGTCCACCTCAAGCCTAGGGAGATTAGAGTATCGGTCGA", "binding signal": 4.43},
      {"sequence": "TGTAACTGTAACTATATTGACCACCTCCTCGCCTAGGGAGATTAGAGTATCGGTCGA", "binding signal": 1.76},
      {"sequence": "TAATCAGCTTAAGCATACAGATTACATCTCGCCTAGGGAGATTAGAGTATCGGTCGA", "binding signal": -0.798},
      {"sequence": "AAAGTCCATATTCTTTGTTTGGATGCCAAAGCCTAGGGAGATTAGAGTATCGGTCGA", "binding signal": 1.58},
      {"sequence": "TTTTTTTTCTTAATTGCCCTTTGCCCTTTGGCCTAGGGAGATTAGAGTATCGGTCGA", "binding signal": 8.54},
      {"sequence": "TGCTTTCTTATCTGGGGGCCATTCCTCTATGCCTAGGGAGATTAGAGTATCGGTCGA", "binding signal": 1.1},
      {"sequence": "GAGGAGAGAGTAAATAATTGATGAAACAGGGCCTAGGGAGATTAGAGTATCGGTCGA", "binding signal": -0.991},
      {"sequence": "CACCTGTGTCAACATGGACTTTGTTGTTTGGCCTAGGGAGATTAGAGTATCGGTCGA", "binding signal": 4.33},
      {"sequence": "TCTGGTGCCAAGGAGCCTCTGCAACCTTTGGCCTAGGGAGATTAGAGTATCGGTCGA", "binding signal": 2.46},
      {"sequence": "CTGGAGTCCAAAGGTCAGCAAGCCTGGAGTGCCTAGGGAGATTAGAGTATCGGTCGA", "binding signal": 6.88},
      {"sequence": "TGGGTGGGGGAAGTGTGGTCAAGGGTCAGTGCCTAGGGAGATTAGAGTATCGGTCGA", "binding signal": 4},
      {"sequence": "CTGCCAAATATTGGGCAATGCTAGGTCTTTGCCTAGGGAGATTAGAGTATCGGTCGA", "binding signal": -0.788},
      {"sequence": "TGAGCAGGCAGTGTCACAGAAATCATGTAGGCCTAGGGAGATTAGAGTATCGGTCGA", "binding signal": 0.722},
      {"sequence": "GGAAACTCCATTTCCTTCTAGCTCCCCAATGCCTAGGGAGATTAGAGTATCGGTCGA", "binding signal": 3.53},
      {"sequence": "AGCCTACCCACCCACACCTCCCCTTTGTTTGCCTAGGGAGATTAGAGTATCGGTCGA", "binding signal": 3.59},
      {"sequence": "CCCTTTGGCCTTTCTAATTATTTACAGGGAGCCTAGGGAGATTAGAGTATCGGTCGA", "binding signal": 0.82},
      {"sequence": "TTGTCAGTGCCCTATACAGACCTTTGTATAGCCTAGGGAGATTAGAGTATCGGTCGA", "binding signal": 2.96},
      {"sequence": "CTGCTTTTATGACCTTTGACTGCAGAAGATGCCTAGGGAGATTAGAGTATCGGTCGA", "binding signal": 5.27},
      {"sequence": "CTTTAGGACTTTGAACCTTGGGTCTGTAATGCCTAGGGAGATTAGAGTATCGGTCGA", "binding signal": 6.04},
      {"sequence": "ATACTTAGGATTTTTGTGCCTCTTTGGTGAGCCTAGGGAGATTAGAGTATCGGTCGA", "binding signal": 1.13},
      {"sequence": "TGCCTCTTTTCTGCTTTTGGAATTTGACCTGCCTAGGGAGATTAGAGTATCGGTCGA", "binding signal": 7.84},
      {"sequence": "TCAGTTTGGCTCTTATGTCCCTCCTGACCTGCCTAGGGAGATTAGAGTATCGGTCGA", "binding signal": 3.25},
      {"sequence": "GCCCCAGCTCGCTCAGCTGGTTGCCCCTTTGCCTAGGGAGATTAGAGTATCGGTCGA", "binding signal": 4.14},
      {"sequence": "GGGTGGGGTGCTGCCTTTCCTGTGACTTTTGCCTAGGGAGATTAGAGTATCGGTCGA", "binding signal": 1.74},
      {"sequence": "AGATCCGAAGTCTAGGACGTTATCAGCAGGGCCTAGGGAGATTAGAGTATCGGTCGA", "binding signal": 0.0613},
      {"sequence": "CAAGAGTGACCTTTGCTCCAGTTCCCAATAGCCTAGGGAGATTAGAGTATCGGTCGA", "binding signal": 6},
      {"sequence": "CCCCTTCTTAACATCAGAAGTTGGACTTTGGCCTAGGGAGATTAGAGTATCGGTCGA", "binding signal": 7.59},
      {"sequence": "GGAGTGACCCTGGGAGCAAAGGTCAAGAGTGCCTAGGGAGATTAGAGTATCGGTCGA", "binding signal": 6.55},
      {"sequence": "GAATGACTTTGGGGAAATGACCTTTGTCCAGCCTAGGGAGATTAGAGTATCGGTCGA", "binding signal": 8.8},
      {"sequence": "TAGAAGCAGTGGGACAAAGGTCACAGGAAAGCCTAGGGAGATTAGAGTATCGGTCGA", "binding signal": 4.42},
      {"sequence": "GCATTAACATCAACATGGACTTTGAGTCATGCCTAGGGAGATTAGAGTATCGGTCGA", "binding signal": 6.21},
      {"sequence": "GATGCTAGGTTTGTGAGTCCAAAGGTCAGCGCCTAGGGAGATTAGAGTATCGGTCGA", "binding signal": 9.14},
      {"sequence": "GAGACCCATTTTGGACTTTGACCTCCAAAAGCCTAGGGAGATTAGAGTATCGGTCGA", "binding signal": 10.7},
      {"sequence": "CACATGCTATTATTTTCCATCAGTGGACTTGCCTAGGGAGATTAGAGTATCGGTCGA", "binding signal": 3.5},
      {"sequence": "CTGGGAAGATTAAGGAAGGAAGGTGCTTATGCCTAGGGAGATTAGAGTATCGGTCGA", "binding signal": -0.85},
      {"sequence": "CTGTGTCATCTGAACTCTGACCAACGCCTCGCCTAGGGAGATTAGAGTATCGGTCGA", "binding signal": 2.73},
      {"sequence": "AGAATATTAGATGATAAGGGTGAAAAGATAGCCTAGGGAGATTAGAGTATCGGTCGA", "binding signal": -0.989},
      {"sequence": "CACTGGGGTCATGGAGCTGGAGGGCAAAGGGCCTAGGGAGATTAGAGTATCGGTCGA", "binding signal": 3.25},
      {"sequence": "TGCTAGAGTACTTGGACTTTAACCTTTAGAGCCTAGGGAGATTAGAGTATCGGTCGA", "binding signal": 9.24},
      {"sequence": "ATTGGGATGGAGTAACTTGCTAAGTATAAAGCCTAGGGAGATTAGAGTATCGGTCGA", "binding signal": -0.531},
      {"sequence": "GTGACCTTTGACCTCAGAGAGCCGGAAACTGCCTAGGGAGATTAGAGTATCGGTCGA", "binding signal": 7.21}
    ]}
  ]
}
